Reference: the supplement of paper PMC5662767
Where a name gives a salt, the structure may show the parent alone.

Test system: Drosophila S2 cl14 SmoIP sensor cells
Experiment: normalized SmoIP GFP fluorescence (untreated unstimulated = 0%, untreated Hh-stimulated = 100%); higher = more Smo activation sensor fluorescence
Conditions: compound concentration: 2 uM, 24 h
[1] = stimulation: mock conditioned medium (-Hh)
[2] = stimulation: Hh conditioned medium (+Hh)
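Further: flow cytometry read-out as median GFP intensity of gated cells, compounds added 30 min before Hh-conditioned or mock medium, mock-treated cells serving as unstimulated baseline.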

| SMILES | normalized SmoIP GFP fluorescence [1] | normalized SmoIP GFP fluorescence [2] |
| --- | --- | --- |
| CN1CCCCC1Cn1cc(C(=O)c2cc([N+](=O)[O-])ccc2I)c2ccccc21 (stereo unspecified) | 32.3% | – |
| CCCN1CCOC2c3cc(O)ccc3OCC21 (stereo unspecified) | -13.6% | 113% |
| C[C@@H]1O[C@@H](O[C@H]2C[C@@H](O)[C@]3(CO)[C@H]4[C@H](O)C[C@]5(C)[C@@H](C6=CC(=O)OC6)CC[C@]5(O)[C@@H]4CC[C@]3(O)C2)[C@H](O)[C@H](O)[C@H]1O [ouabain] | -2.08% | 102% |
| CCc1c(C(=O)C(N)=O)c2c(OCC(=O)O)cccc2n1Cc1ccccc1 | 4.26% | – |
| Cn1cc(C2=C(c3cn(C4CCN(Cc5ccccn5)CC4)c4ccccc34)C(=O)NC2=O)c2ccccc21 [Enzastaurin] | 38.2% | 135% |
| O=C(NCC1CCOCC1)c1cnc(Nc2ccc(Cl)cc2Cl)nc1C(F)(F)F | -1.63% | 102% |
| CC(=O)Nc1ccc(OC[C@](C)(O)C(=O)Nc2ccc([N+](=O)[O-])c(C(F)(F)F)c2)cc1 [Andarine] | 0.274% | 107% |
| CCN1CCN(C(=O)Cc2ccc(Nc3ncc(F)c(Nc4ccc(C(=O)Nc5ccccc5Cl)cc4)n3)cc2)CC1 [Aurora-A-Inhibitor-I] | 2.11% | 151% |
| O=c1[nH]c2ccc(Cl)cc2c(N[C@@H]2CN3CCC2CC3)c1-c1nc2ccccc2[nH]1 [chir-124] | 23.9% | 253% |
| Cc1ccccc1-n1c(Cn2ncc3c(N)ncnc32)nc2cccc(C)c2c1=O | -6.79% | 115% |
| C=C1C[C@@H]2[C@H](CC[C@]3(C)C(=O)CC[C@@H]23)[C@@]2(C)C=CC(=O)C=C12 [Exemestane] | -5.01% | 115% |
| Cc1cccc(C(C)c2c[nH]cn2)c1C (stereo unspecified) [medetomidine-hcl] | -1.63% | 108% |
| Fc1cc(F)c2c(c1)[C@H]1C=CC[C@H]1C(c1cccnc1)N2 (stereo partly specified) [golgicide-a] | -5.15% | 101% |
| C[C@H]1CNCCc2ccc(Cl)cc21 [lorcaserin-hcl] | -2.48% | 99.3% |
| O=C(O)CNC(=O)c1c(O)c2ccccc2n(Cc2ccccc2)c1=O | -2.82% | 109% |
| C[C@](O)(COc1ccc(C#N)cc1)C(=O)Nc1ccc(C#N)c(C(F)(F)F)c1 [Ostarine] | 2.97% | 119% |
| CN1CCN(c2nc3ccccc3nc2Cl)CC1 | -1.34% | 105% |
| COc1ccc(C(CN(C)C)C2(O)CCCCC2)cc1 (stereo unspecified) [Venlafaxine-hydrochloride] | -2.42% | – |
| CCC(COC(=O)c1cc(OC)c(OC)c(OC)c1)(c1ccccc1)N(C)C (stereo unspecified) [trimebutine] | -15.8% | 111% |
| CN1[C@@H]2C[C@@H](OC(=O)[C@H](CO)c3ccccc3)C[C@H]1[C@@H]1O[C@@H]12 [Scopolamine-hydrobromide] | -17.7% | 113% |
| Cc1cc(SCc2sc(-c3ccc(C(F)(F)F)c(F)c3)nc2C)ccc1OCC(=O)O | -1.74% | 106% |
| CC(C)(C)c1cc(C=C(C#N)C#N)cc(Br)c1O [ag-1024-tyrphostin] | 14.2% | – |
| Cc1cccc(C)c1NC(=O)CN1CCCC1=O [Nefiracetam(Translon)] | -10.8% | 138% |
| Cc1cccc([C@H](C)c2c[nH]cn2)c1C [dexmedetomidine] | -2.59% | 108% |
| CN1CCC(c2c[nH]c3ccc(O)cc23)CC1 | -2.82% | 111% |
| C#C[C@]1(O)C=C[C@H]2[C@@H]3CCC4=CC(=O)CC[C@@H]4[C@H]3CC[C@@]21CC [Gestodene] | 5.45% | – |
| CNCC(=O)c1ccc(O)c(O)c1 [adrenalone-hcl] | -3.39% | 106% |

| SMILES | normalized SmoIP GFP fluorescence [1] | normalized SmoIP GFP fluorescence [2] |
| --- | --- | --- |
| COC[C@H]1OC(=O)c2coc3c2[C@@]1(C)C1=C(C3=O)[C@@H]2CCC(=O)[C@@]2(C)C[C@H]1OC(C)=O [wortmannin] | 9.08% | 73.6% |
| C[C@]12CC[C@H]3[C@@H](CC[C@@]45O[C@@H]4C(O)=C(C#N)C[C@]35C)[C@@H]1CC[C@@H]2O [Trilostane] | -0.265% | 109% |
| CCCN1C[C@H](CSC)C[C@@H]2c3cccc4[nH]cc(c34)C[C@H]21 [Pergolide-mesylate] | -0.889% | 119% |
| O=C(O[C@H]1C[N+]2(CCCOc3ccccc3)CCC1CC2)C(O)(c1cccs1)c1cccs1 [aclidinium-bromide] | -4.58% | 97.3% |
| N#CC(C#N)=Cc1ccc(O)c(O)c1 [ag-18-tyrphostin-23] | -12% | 147% |
| CCN(C)C(=O)Oc1cccc([C@H](C)N(C)C)c1 [rivastigmine-tartrate-exelon] | -3.05% | 95.8% |
| Cc1cccc(Cc2c[nH]cn2)c1C [detomidine-hcl] | -8.77% | 139% |
| CC[C@@]1(O)C(=O)OCc2c1cc1n(c2=O)Cc2cc3ccccc3nc2-1 [Camptothecine] | 2.64% | 33.6% |
| COc1ccc(C(=O)N2CCCC2=O)cc1 [Aniracetam] | -0.588% | 104% |
| C[N+](C)(C)CCCCCCCCCC[N+](C)(C)C [decamethonium-bromide] | -5.04% | 104% |
| Cc1sc2c(c1C)C(c1ccc(Cl)cc1)=N[C@@H](CC(=O)Nc1ccc(O)cc1)c1nnc(C)n1-2 | -1.34% | 102% |
| CN1c2ccccc2C(NCCCCCCC(=O)O)c2ccc(Cl)cc2S1(=O)=O (stereo unspecified) [Tianeptine-sodium-salt] | 0.274% | 110% |
| N[C@@H]1C[C@H]1c1ccccc1 [tranylcypromine-2-pcpa-hcl] | -1.34% | 109% |
| CNCC(O)c1ccc(O)cc1 (stereo unspecified) [synephrine-hcl] | -9.85% | 140% |
| CCN(CC)C(=O)c1ccc(C2=CC3(CCNCC3)Oc3cccc(O)c32)cc1 | 2.11% | 99.7% |
| C[C@]12N[C@H](Cc3ccccc31)c1ccccc12 [mk-801-maleate] | -3.16% | 103% |
| COC(=O)C1=CCCN(C)C1 [arecoline] | -12.4% | 130% |
| [O-][n+]1ccccc1[S-].[O-][n+]1ccccc1[S-].[Zn+2] [zinc-pyrithione] | 2.35% | 131% |
| CCOc1ccccc1-n1c(C(C)N2CCN(C(=O)COc3ccc(Cl)cc3)CC2)nc2ccccc2c1=O (stereo unspecified) [erastin] | 3.66% | 134% |
| CN1CCc2cc3c(cc2[C@H]1[C@@H]1OC(=O)c2c1ccc1c2OCO1)OCO3 [bicuculline] | -3.9% | 101% |
| COc1cc(-n2c(=S)[nH]c3ccccc3c2=O)c(Cl)cc1Cl [mdivi-1] | -1.34% | 108% |
| CN1[C@@H]2CC(O)C[C@H]1[C@@H]1O[C@@H]12 (stereo partly specified) [scopine] | -12% | 142% |
| C[C@]12CCC(=O)C(O)=C1CC[C@@H]1[C@@H]2CC[C@]2(C)C(=O)CC[C@@H]12 [Formestane] | -2.2% | 93.9% |
| C=CC[C@]1(O)CC[C@H]2[C@@H]3CCC4=CC(=O)CCC4=C3C=C[C@@]21C [altrenogest] | -1.23% | 109% |
| C[C@H]1CCC/C=C/[C@@H]2C[C@H](O)C[C@H]2[C@H](O)/C=C/C(=O)O1 [brefeldin-a] | -4.58% | 101% |
| C[C@]12CC[C@H](O)CC1=CC[C@@H]1[C@@H]2CC[C@]2(C)C(=O)CC[C@@H]12 [Dehydroepiandrosterone(DHEA)] | -12.4% | 134% |
